# Measured values taken from PubChem BioAssay (EPA / NIEHS).
# Where “and” joins values, the source holds several entries; their conditions need not be identical. Equal values may be shown once. Results filed as inconclusive are left out. Calls of active or inactive are those of the source. How the source made its calls, unless noted: active means hit-call score of the fitted dose curve at least 0.9, where 1 is the maximum; inactive means score below 0.9.
# Columns and labels:
# [1] = target: Nucleoli Translocation, AR (gene 367) (UniProt P10275); experiment: UPITT_HCI_U2OS_AR_TIF2_Nucleoli_Antagonist: University of Pittsburgh U2OS Androgen Receptor-Transcriptional Intermediary Factor 2 (AR-TIF2) Antagonism High Content Imaging Assay for Nucleoli Translocation (AID 2283997; active means hit-call score of the fitted dose curve at least 0.9, where 1 is the maximum)
# Chain of Nucleoli Translocation, AR (gene 367) (P10275 whole entry, looked up): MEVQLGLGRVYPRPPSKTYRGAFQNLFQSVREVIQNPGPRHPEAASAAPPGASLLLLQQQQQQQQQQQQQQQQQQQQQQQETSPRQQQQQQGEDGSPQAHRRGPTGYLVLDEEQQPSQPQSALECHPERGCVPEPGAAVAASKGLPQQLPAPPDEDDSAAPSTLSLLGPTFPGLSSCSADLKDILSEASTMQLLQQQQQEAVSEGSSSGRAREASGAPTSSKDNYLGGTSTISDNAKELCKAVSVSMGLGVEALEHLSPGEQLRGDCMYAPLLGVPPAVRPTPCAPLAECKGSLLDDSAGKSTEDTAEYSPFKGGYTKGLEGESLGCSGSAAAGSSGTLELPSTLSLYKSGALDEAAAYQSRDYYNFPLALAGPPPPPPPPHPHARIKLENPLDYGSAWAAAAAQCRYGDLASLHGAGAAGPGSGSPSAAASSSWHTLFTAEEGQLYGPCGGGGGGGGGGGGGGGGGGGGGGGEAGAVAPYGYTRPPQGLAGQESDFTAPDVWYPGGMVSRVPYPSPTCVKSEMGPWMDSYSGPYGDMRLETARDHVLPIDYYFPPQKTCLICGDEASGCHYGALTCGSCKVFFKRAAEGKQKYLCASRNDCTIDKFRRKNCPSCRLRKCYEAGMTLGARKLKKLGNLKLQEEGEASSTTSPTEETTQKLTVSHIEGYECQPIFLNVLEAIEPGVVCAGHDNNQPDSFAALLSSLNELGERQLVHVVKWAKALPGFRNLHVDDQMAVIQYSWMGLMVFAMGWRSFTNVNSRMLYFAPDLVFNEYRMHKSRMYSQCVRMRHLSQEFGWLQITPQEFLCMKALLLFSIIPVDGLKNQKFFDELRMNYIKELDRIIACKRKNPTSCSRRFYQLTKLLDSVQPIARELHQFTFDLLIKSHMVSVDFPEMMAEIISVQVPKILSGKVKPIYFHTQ
# Procedure, shortened: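 U2OS cells expressing RFP-tagged human AR and GFP-tagged TIF2 were imaged by high-content fluorescence microscopy for red AR signal in the nucleolar region. Compounds were screened at 20 uM final (0.2% DMSO), with activity fitted relative to DHT as baseline.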
# [2] = target: Nucleoli Translocation, AR (gene 367) (UniProt P10275); experiment: UPITT_HCI_U2OS_AR_TIF2_Nucleoli_Agonist: University of Pittsburgh U2OS Androgen Receptor-Transcriptional Intermediary Factor 2 (AR-TIF2) Agonism High Content Imaging Assay for Nucleoli Translocation (AID 2283998; active means hit-call score of the fitted dose curve at least 0.9, where 1 is the maximum)
# Procedure, shortened: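 Readout is red (AR-RFP) fluorescence localized to nucleoli, measured by high-content imaging and analysed for increase relative to DMSO. Compound series spanned 0.195 to 50 uM final in 0.5% DMSO.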
# [3] = target: Ratio of Nucleoli Translocation and Cytoplasm, AR (gene 367) (UniProt P10275); experiment: UPITT_HCI_U2OS_AR_TIF2_Nucleoli_Cytoplasm_Ratio_Antagonist: University of Pittsburgh U2OS Androgen Receptor-Transcriptional Intermediary Factor 2 (AR-TIF2) Antagonism High Content Imaging Assay for Ratio of Nucleoli Translocation and Cytoplasm (AID 2283999; active means hit-call score of the fitted dose curve at least 0.9, where 1 is the maximum;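 further: antagonists lower the DHT-driven ratio of nucleolar to cytoplasmic red signal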)
# Chain of Ratio of Nucleoli Translocation and Cytoplasm, AR (gene 367) (P10275 whole entry, looked up): as above
# Procedure, shortened: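 U2OS cells co-expressing RFP-tagged human AR and GFP-tagged TIF2, antagonist mode with DHT as baseline. Nucleolar-to-cytoplasmic red fluorescence ratio imaged by high-content microscopy; final compound 20 uM (0.2% DMSO) primary, 0.195–50 uM (0.5% DMSO) concentration-response.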
# [4] = target: Ratio of Nucleoli Translocation and Cytoplasm, AR (gene 367) (UniProt P10275); experiment: UPITT_HCI_U2OS_AR_TIF2_Nucleoli_Cytoplasm_Ratio_Agonist: University of Pittsburgh U2OS Androgen Receptor-Transcriptional Intermediary Factor 2 (AR-TIF2) Agonism High Content Imaging Assay for Ratio of Nucleoli Translocation and Cytoplasm (AID 2284000; active means hit-call score of the fitted dose curve at least 0.9, where 1 is the maximum;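 further: hits raise the red nucleolar to cytoplasm ratio above vehicle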)
# Procedure, shortened: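 U2OS cells expressing RFP-tagged human AR and GFP-tagged TIF2 were imaged by high-content fluorescence microscopy. The endpoint is the ratio of nucleolar to cytoplasmic red fluorescence, fitted for gain of signal relative to DMSO. Concentration-response spanned 0.195 to 50 uM final (0.5% DMSO).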
# [5] = CCTE_Simmons_MITO_basal_resp_rate: CCTE's HepG2 Seahorse XF Respirometric Screening Assay at Basal Respiratory State, Simmons Lab (AID 2284001); details: actives raise or lower the signal
# Procedure, shortened: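 HepG2 cells were given test chemicals at 7 concentrations, 125 nM to 100 uM final, and oxygen consumption rate was read every 6 min (3 min mix, 3 min measure) over 72 min. Basal-phase OCR was fitted bidirectionally against DMSO.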
# [6] = CCTE_Simmons_MITO_inhib_resp_rate: CCTE's HepG2 Seahorse XF Respirometric Screening Assay at Inhibited Respiratory State [full ETC block], Simmons Lab (AID 2284006); details: actives raise or lower the signal
# Procedure, shortened: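 HepG2 oxygen consumption was measured by Seahorse XF after compound, FCCP, then rotenone/antimycin A injections. Seven concentrations from 125 nM to 100 uM (final) were tested, with 6-min kinetic reads over 72 minutes. Inhibited-state OCR was fitted bidirectionally against DMSO.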
# [7] = CCTE_Simmons_MITO_viability: CellTiter-Glo Viability Assessment for CCTE's HepG2 Seahorse XF Respirometric Screening Assay [post-hoc], Simmons Lab (AID 2284007; active means hit-call score of the fitted dose curve at least 0.9, where 1 is the maximum;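 on AC50: cells exposed to chemical for 90 min before the ATP read; actives lower ATP signal relative to DMSO baseline meaning reduced viability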)
# Procedure, shortened: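 HepG2 cells exposed 90 min to 7 concentrations from 125 nM to 100 uM final, then ATP measured by luciferase luminescence. Three biological replicates per concentration; DMSO vehicle; dichlone control at 10 nM–100 uM.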
# [8] = CCTE_Shafer_MEA_acute_firing_rate_mean: CCTE's Neural Acute Assay for Mean Firing Rate, Shafer Lab (AID 2284009);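 further: analyzed for loss of signal so actives lower firing rate relative to DMSO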
# Procedure, shortened: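 Read-out: well-mean spike rate (spikes/recording length/electrodes), % change from 40 min pre-dose baseline to 40 min with compound. Rat cortical cultures, DIV 13 or 15, 37 C; 0.03-40 uM; DMSO as negative control.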
# [9] = CCTE_Harrill_HTTr_Viability_MCF7: CCTE's 6-hour Cell Viability Assessment for the High-Throughput Transcriptomics (HTTr) Platform, in MCF-7 cells cultured in DMEM + 10% fetal bovine serum, Harrill Lab (AID 2284010)
# Procedure, shortened: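 MCF-7 cells in DMEM + 10% FBS, 384-well, exposed 6 h to an eight-point dilution series. Membrane integrity scored by high-content imaging of propidium iodide exclusion; bidirectional fit versus DMSO.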
# [10] = CCTE_Harrill_HTTr_Apoptosis_MCF7: CCTE's 6-hour Apoptosis Assessment for the High-Throughput Transcriptomics (HTTr) Platform, in MCF-7 cells cultured in DMEM + 10% fetal bovine serum, Harrill Lab (AID 2284011)
# Procedure, shortened: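 MCF-7 (DMEM + 10% FBS), 384-well; 8-pt dilution series, 6 h chemical exposure; caspase-3/7 activation via CellEvent Caspase 3/7 Green, HCI; bidirectional fit vs DMSO.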
# [11] = CCTE_Harrill_HTTr_CellCount_MCF7: CCTE's Cell Proliferation Assessment for the High-Throughput Transcriptomics (HTTr) Platform, Harrill Lab (AID 2284012; active means hit-call score of the fitted dose curve at least 0.9, where 1 is the maximum;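 further: cells exposed to compound for six hours; intended direction is loss of nuclei count meaning fewer cells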)
# Procedure, shortened: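 MCF7 cells exposed 6 hours to an eight-point dilution series; Hoechst-stained nuclei counted by high-content imaging. Bidirectional curve fitting against DMSO baseline.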
# [12] = CCTE_Shafer_MEA_acute_burst_number: CCTE's Neural Acute Assay for Single-Electrode Bursts, Shafer Lab (AID 2284013)
# Procedure, shortened: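 Rat cortical cultures, DIV 13/15; 40 min baseline, then 40 min with compound 0.03-40 uM, 37 C. Spikes: 300-5000 Hz band-pass, threshold 8x rms noise. Readout = % change in single-electrode bursts vs baseline, loss-of-signal fit.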
# [13] = CCTE_Shafer_MEA_acute_burst_duration_mean: CCTE's Neural Acute Assay for Mean Burst Duration, Shafer Lab (AID 2284014);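 further: hits are decreases in mean burst duration relative to DMSO controls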
# Procedure, shortened: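 Primary rat cortical neurons on 16-electrode MEA wells, treated on DIV 13 or 15 with compound (0.03-40 uM; ≥3 wells each). 40-min baseline and 40-min exposure recordings at 37 C; percent change in mean burst duration per well versus DMSO.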
# [14] = CCTE_Shafer_MEA_acute_per_burst_spike_number_mean: CCTE's Neural Acute Assay for Average Number of Spikes Per Burst, Shafer Lab (AID 2284015);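 further: hits are decreases in mean spikes per burst versus baseline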
# Procedure, shortened: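 Primary rat cortical neurons on 48-well MEA plates, treated on DIV 13 or 15 at 0.03-40 uM. Spontaneous activity recorded 40 min before and 40 min after compound at 37 C; percent change in mean spikes per single-electrode burst per well, fitted in the loss direction versus DMSO.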
# [15] = CCTE_Shafer_MEA_acute_interburst_interval_mean: CCTE's Neural Acute Assay for Mean Interburst Interval, Shafer Lab (AID 2284016);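 further: percent change of mean interburst interval versus each well's own pre-dose baseline; curves fitted for decrease in interburst interval relative to DMSO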
# Procedure, shortened: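 Primary rat cortical neurons on 16-electrode MEA wells were recorded 40 min at baseline on DIV 13 or 15, then 40 min after compound (0.03-40 uM), at 37 C. Value is percent change in mean interburst interval per well, DMSO as negative control.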
# [16] = system: DIO1 (gene 1733); experiment: CCTE_GLTED_hDIO1: CCTE's human Deiodinase 1 (DIO1) Inhibition Assay, Great Lakes Toxicology and Ecology Division (GLTED) Lab (AID 2283987; active means hit-call score of the fitted dose curve at least 0.9, where 1 is the maximum;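 further: isolated human DIO1 enzyme in a cell-free setup rather than cells; enzyme activity read as free iodide liberated from substrate via Sandell-Kolthoff colorimetry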)
# Procedure, shortened: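 Inhibition of human deiodinase 1 is scored as reduced iodide liberation after a 3 h enzyme–chemical incubation, detected colorimetrically by the Sandell-Kolthoff reaction against DMSO controls.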
# [17] = CCTE_Harrill_HTTr_Apoptosis_DMEM_24hr: (Pilot) CCTE's 24-hour Apoptosis Assessment for the High-Throughput Transcriptomics (HTTr) Platform, in MCF-7 cells cultured in DMEM + 10% fetal bovine serum, Harrill Lab (AID 2283983)
# Procedure, shortened: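 MCF-7 cells in DMEM + 10% FBS, eight-point dilution series, 24 h exposure. Caspase-3/7 activation imaged by high-content imaging with CellEvent Caspase 3/7 Green. Bidirectional curve fitting against DMSO baseline.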
# [18] = CCTE_Harrill_HTTr_Apoptosis_PRF_DMEM_6hr: (Pilot) CCTE's 6-hour Apoptosis Assessment for the High-Throughput Transcriptomics (HTTr) Platform, in MCF-7 cells cultured phenol red-free DMEM + 10% charcoal-stripped fetal bovine serum, Harrill Lab (AID 2283984)
# Procedure, shortened: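 MCF-7 cells in phenol red-free DMEM + 10% charcoal-stripped FBS, eight-point dilution series, 6 h exposure. Caspase-3/7 activation imaged by high-content imaging with CellEvent Caspase 3/7 Green; bidirectional fit versus DMSO baseline.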
# [19] = CCTE_Harrill_HTTr_Apoptosis_PRF_DMEM_12hr: (Pilot) CCTE's 12-hour Apoptosis Assessment for the High-Throughput Transcriptomics (HTTr) Platform, in MCF-7 cells cultured in phenol red-free DMEM + 10% charcoal-stripped fetal bovine serum, Harrill Lab (AID 2283985)
# Procedure, shortened: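 MCF-7 cells in phenol red-free DMEM with 10% charcoal-stripped FBS, eight-point dilution series, 12 h exposure. Caspase-3/7 activation imaged by high content imaging with CellEvent Green reagent; bidirectional fit vs DMSO.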
# [20] = CCTE_Harrill_HTTr_Apoptosis_PRF_DMEM_24hr: (Pilot) CCTE's 24-hour Apoptosis Assessment for the High-Throughput Transcriptomics (HTTr) Platform, in MCF-7 cells cultured in phenol red-free DMEM + 10% charcoal-stripped fetal bovine serum, Harrill Lab (AID 2283986)
# Procedure, shortened: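 MCF-7 cells in phenol red-free DMEM with 10% charcoal-stripped FBS, exposed 24 h across an eight-point dilution series. Caspase-3/7 activation imaged with CellEvent Green by high content imaging; bidirectional fitting against DMSO.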
smiles,measurement,setting,value
CCOP(=O)(NC(C)C)Oc1ccc(SC)c(C)c1 (centres undefined),outcome,[1],inactive
same,outcome,[2],inactive
same,outcome,[3],inactive
same,outcome,[4],inactive
same,outcome,[5],inactive
same,outcome,[6],inactive
same,outcome,[7],inactive
same,AC50,[8],10.2 µM (active)
same,outcome,[9],inactive
same,outcome,[10],inactive
same,outcome,[11],inactive
same,outcome,[12],inactive
same,outcome,[13],inactive
same,outcome,[14],inactive
same,outcome,[15],inactive
CCCOCC(=Nc1ccc(Cl)cc1C(F)(F)F)n1ccnc1,AC50,[16],16.2 µM (active)
same,outcome,[5],inactive
same,outcome,[6],inactive
same,AC50,[7],18.2 µM (active)
same,AC50,[8],0.571 µM (active)
same,outcome,[9],inactive
same,outcome,[10],inactive
same,outcome,[11],inactive
same,AC50,[12],0.686 µM (active)
same,AC50,[13],6.29 µM (active)
same,AC50,[14],2.02 µM (active)
same,outcome,[15],inactive
C#CCC1=C(C)C(OC(=O)C2C(C=C(C)C)C2(C)C)CC1=O (centres undefined),AC50,[5],34.9 µM (active)
same,outcome,[6],inactive
same,outcome,[7],inactive
same,AC50,[8],27.4 µM (active)
same,outcome,[9],inactive
same,outcome,[10],inactive
same,AC50,[12],13.3 µM (active)
same,AC50,[13],15.5 µM (active)
same,outcome,[14],inactive
same,outcome,[15],inactive
CCNc1nc(Cl)nc(NC(C)(C)C#N)n1,outcome,[17],inactive
same,outcome,[18],inactive
same,outcome,[19],inactive
same,outcome,[20],inactive
same,outcome,[9],inactive
same,outcome,[10],inactive
FC(F)C(F)(F)OCC(Cn1cncn1)c1ccc(Cl)cc1Cl (centres undefined),AC50,[5],12.8 µM (active)
same,outcome,[6],inactive
same,AC50,[7],16.9 µM (active)
same,AC50,[8],5.92 µM (active)
same,outcome,[9],inactive
same,outcome,[10],inactive
same,outcome,[11],inactive
same,outcome,[12],inactive
same,outcome,[13],inactive
same,outcome,[14],inactive
same,outcome,[15],inactive
CC(C1CC1)C(O)(Cn1cncn1)c1ccc(Cl)cc1 (centres undefined),outcome,[17],inactive
same,outcome,[18],inactive
same,outcome,[19],inactive
same,outcome,[20],inactive
same,AC50,[5],35.3 µM (active)
same,outcome,[6],inactive
same,outcome,[7],inactive
same,outcome,[9],inactive
same,outcome,[10],inactive
same,outcome,[11],inactive
CN(C)[C@@H]1C(=O)C(C(N)=O)=C(O)[C@@]2(O)C(=O)C3=C(O)c4c(O)cccc4[C@@](C)(O)[C@H]3[C@H](O)[C@@H]12,AC50,[16],29.8 µM (active) and 15.9 µM (active) and 27.1 µM (active)
same,outcome,[5],inactive
same,outcome,[6],inactive
same,outcome,[8],inactive
same,outcome,[9],inactive
same,outcome,[10],inactive
same,outcome,[11],inactive
same,outcome,[12],inactive
same,outcome,[13],inactive
same,outcome,[14],inactive
same,outcome,[15],inactive
Cc1nn(-c2cc(NS(C)(=O)=O)c(Cl)cc2Cl)c(=O)n1C(F)F,outcome,[1],inactive
same,outcome,[2],inactive
same,outcome,[3],inactive
same,outcome,[4],inactive
same,outcome,[9],inactive
same,outcome,[10],inactive
same,outcome,[11],inactive
CCc1cccc(C)c1N(C(=O)CCl)C(C)COC (centres undefined),AC50,[16],64.2 µM (active)
same,AC50,[5],23.7 µM (active)
same,outcome,[6],inactive
same,outcome,[7],inactive
same,AC50,[8],27 µM (active)
same,outcome,[9],inactive
same,outcome,[10],inactive
same,outcome,[11],inactive
same,AC50,[12],14.8 µM (active)
same,outcome,[13],inactive
same,outcome,[14],inactive
same,outcome,[15],inactive
